# Screening data deposited in PubChem BioAssay by National Center for Advancing Translational Sciences (NCATS).
# This is a sample that favours compounds with a hit; in the whole collection about 2.1% have one here.
# D2 PAM-1: HTS Assay for Positive Allosteric Modulators of the Human D2 Dopamine Receptor: Primary Screen for Potentiators. hit rate 0.34% among 340,000. D(2) dopamine receptor (Homo sapiens), P14416. HEK293 T-REx D2, calcium flux, EC20 dopamine potentiation. potentiation, % at 10 µM;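 active = potentiation over 3 SD above the plate norm, cut at about 30% in these data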; note: 0% is about no effect
#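 Calcium flux readout, no-wash dye, 1 read/s. Inducible HEK293 Trex D2 line, overnight 30 C. Compound alone 180 s (agonist flags), then EC20 dopamine, another 180 s to score potentiation.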
# D2 ag-1: HTS Assay for Allosteric Agonists of the Human D2 Dopamine Receptor: Primary Screen for Agonists; D(2) dopamine receptor (Homo sapiens), P14416; HEK293 T-REx D2 cells, calcium flux agonist mode; activation, % at 2 µM; hit rate 0.53% among 340,000;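 active = activation over 3 SD above normal in the single-dose calcium agonist read, cut at about 30% in these data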; note: 0% is about no effect
#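 In this primary screen, compounds producing a positive calcium signal within 180 s of addition to tetracycline-induced, force-coupled HEK293 Trex D2 cells are flagged; cells are dye-loaded with a no-wash calcium kit beforehand.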
# LDHA inh: qHTS assay for inhibitors of human lactate dehydrogenase | hit rate 0.15% among 480,000 | AID 1347041, 2019 | purified LDHA, NADH/diaphorase-resazurin fluorescence; stronger effect = lower value | L-lactate dehydrogenase A chain (Homo sapiens), P00338 | activity change, % (values are at about 110 or 230 µM); in the data active = activity change below about -30%; inconclusive = mostly about -25% to -30%;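 note: plate controls were DMSO wells for no effect and wells without enzyme for full effect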
#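 Remaining NADH was detected by diaphorase (0.133 mg/mL) converting 37 µM resazurin to fluorescent resorufin, read at 0 and 20 minutes. The preceding 5-minute room-temperature reaction used 2 nM LDHA, 0.2 mM sodium pyruvate and 0.06 mM NADH at pH 7.4.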
# D2 antag: HTS Assay for Allosteric Antagonists of the Human D2 Dopamine Receptor: Primary Screen for Antagonists; inhibition, % at 10 µM; D(2) dopamine receptor (Homo sapiens), P14416; HEK293 TREx D2 cells, calcium flux, dopamine EC80; AID 485344, 2010; hit rate 2% among 340,000; in the data active = inhibition above about 30%; inactive = below that, where a call was filed; note: 0% is about no effect
#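 Overnight-induced (tetracycline, 30 C) HEK293 T-REx cells carrying force-coupled D2 receive a no-wash calcium dye, then compound, then EC80 dopamine at 180 s; signals are read kinetically throughout.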
# D2 ag-2: Beta-Arrestin HTS for Positive Allosteric Modulators of the Human D2 Dopamine Receptor: Agonists | activation, % (concentration not given with the values) | D(2) dopamine receptor (Homo sapiens), P14416 | DiscoveRx PathHunter D2 beta-arrestin, luminescence, 90 min; 100% = 57 uM dopamine signal | hit rate 0.084% among 360,000 | AID 624465, 2012; in the data active = activation above about 40%; inconclusive = between about 15% and that limit
#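 DiscoveRx PathHunter D2 beta-arrestin cells (2,100/well) attached overnight, then compound-stimulated 90 min at 37 C in HBSS/10 mM HEPES/0.1% Tween-20 buffer; beta-galactosidase complementation read by luminescence after 1 h at ambient temperature. Dopamine 57 uM final (EC100) as control.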
# D2 PAM-2: Beta-Arrestin HTS for Positive Allosteric Modulators of the Human D2 Dopamine Receptor: Potentiators; D(2) dopamine receptor (Homo sapiens), P14416; potentiation, % (test concentration not listed); hit rate 0.23% among 360,000; DiscoveRx D2 beta-arrestin cells, luminescence, 90 min; 100% = 57 uM dopamine signal; in the data active = potentiation above about 50%; inconclusive = mostly about 30% to 49%
#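 PathHunter beta-arrestin assay in DiscoveRx D2 cells. Compounds were added with an EC20 of dopamine (50 nM final) for 90 min at 37 deg C. Luminescence was read 1 h after detection reagent, with 57 uM dopamine as the EC100 control.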
# D3 arrestin ag: qHTS of D3 Dopamine Receptor Agonist: D3 Dopamine Receptor B-arrestin Agonist Confirmatory Assay. shares compounds with D2 ag-1. DiscoveRx D3 beta-arrestin cells, luminescence, 90 min. Potency, µM (highest dose often 76.9 µM), without a hit: top-dose activation, usual class: activators. hit rate 4% among 2,300. AID 720506, 2013;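 note: potency is the fitted concentration of half-maximal effect; 100% = dopamine control response; nearly all actives have a fitted effect of over 70% in size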
# Target sequence (P35462 whole entry, looked up): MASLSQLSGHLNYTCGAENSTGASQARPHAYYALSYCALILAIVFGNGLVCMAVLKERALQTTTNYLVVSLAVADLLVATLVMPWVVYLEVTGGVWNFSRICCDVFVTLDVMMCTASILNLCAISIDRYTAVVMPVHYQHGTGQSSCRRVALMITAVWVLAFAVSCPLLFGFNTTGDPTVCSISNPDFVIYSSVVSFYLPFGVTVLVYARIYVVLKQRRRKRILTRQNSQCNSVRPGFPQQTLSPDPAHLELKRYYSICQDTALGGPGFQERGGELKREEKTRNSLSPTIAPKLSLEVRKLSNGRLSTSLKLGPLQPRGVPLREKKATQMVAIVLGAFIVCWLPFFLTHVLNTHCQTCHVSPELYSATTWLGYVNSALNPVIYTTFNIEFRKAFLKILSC
# D2 ag-3: qHTS of D3 Dopamine Receptor Agonist: D2 Dopamine Receptor B-arrestin Agonist Counterscreen. shares compounds with D2 ag-1. DiscoveRx PathHunter D2 beta-arrestin, luminescence, 90 min; response scale: percent relative to full dopamine signal. Potency, µM (series often up to 76.9 µM), inactives show at the highest dose activation, actives largely listed as activators. hit rate 5.9% among 2,300. AID 720507, 2013; note: potency is the fitted concentration of half-maximal effect; % of control where 0% means no effect; nearly all actives have a fitted effect of over 70% in size
# Numbers without * were called inactive; ? = inconclusive; nt = not tested or not shown. Unless noted, calls come from the whole dose curve; as a rule, active = well fitted activation curve with a large enough effect; inconclusive = small, poorly fitted or top-dose-only effect; inactive = flat fitted curve, though single readings scatter.
SMILES,D2 PAM-1,D2 ag-1,LDHA inh,D2 antag,D2 ag-2,D2 PAM-2,D3 arrestin ag,D2 ag-3
CN(Cc1ccccc1)C(=C(Cl)Cl)/C(=C1/NCCN1C)[N+](=O)[O-],2,0,3,7,-1,-7,nt,nt
O=C(Nc1ccccc1)C1CCN(C(=O)c2ccc3ccccc3n2)CC1,nt,nt,8,nt,nt,nt,nt,nt
CCC(C)c1ccc(NC(=O)Cc2cccs2)cc1 (stereo not drawn),nt,nt,-2,nt,nt,nt,nt,nt
CC(Nc1c[nH]c(=O)[nH]c1=O)c1ccccc1 (stereo not drawn),4,1,0,69*,0,-6,0%,0%
O=C(Cn1cncn1)N/N=C/c1cc([N+](=O)[O-])ccc1O,-10,0,4,52*,-10,-24,3%,-15%
Cc1c(NC(=O)COC(=O)Cc2ccc(Br)cc2)c(=O)n(-c2ccccc2)n1C,7,0,-11,-9,-1,-14,nt,nt
C[n+]1cccc(Br)c1,nt,nt,1,nt,nt,nt,nt,nt
Cc1ccc(NC(=O)CCl)cc1C,nt,nt,4,nt,nt,nt,nt,nt
COc1ccc(-c2cc(C(=O)NCCCOC(C)C)c3cc(Br)ccc3n2)cc1,nt,nt,-10,nt,nt,nt,nt,nt
Cc1ccc(-c2csc(NC(=O)C[n+]3cc(-c4ccccc4)n4c3CCC4)n2)cc1,-21,77*,3,64*,7,4,7%,18%
CSc1cccc(NC(=O)CNc2ccccc2C(=O)NC2CC2)c1,nt,nt,10,nt,nt,nt,nt,nt
CCCCn1c(N)c(N(CCC)C(=O)c2cccnc2SC)c(=O)[nH]c1=O,nt,nt,-2,nt,nt,nt,nt,nt
Cc1ccc(CNC(=O)CSc2nc3cc4c(cc3c(=O)n2Cc2ccco2)OCO4)cc1,nt,nt,-8,nt,nt,nt,nt,nt
COc1ccc(N2CCCCS2(=O)=O)cc1S(=O)(=O)NCCc1ccccc1,nt,nt,-2,nt,nt,nt,nt,nt
COc1ccc(CC(C)N2CCN(Cc3ccccc3)CC2)c(OC)c1 (stereo not drawn),-21,59*,-1,83*,5,-11,-5%,10%
COc1ccc(/C=C/C(=O)N2CCN(c3ccccn3)CC2)cc1OC,3,16,-2,-11,3,-2,13%,7%
CC(=O)Nc1ccc(C(=O)Nc2cc(C(F)(F)F)ccc2-n2cnc3ccccc32)cc1,2,1,1,7,3,-2,-5%,-2%
CCN(C(=O)CN(C)C(c1cccc(F)c1)c1ccccn1)C1CC1 (stereo not drawn),nt,nt,-4,nt,nt,nt,nt,nt
O=C(O)CCCCCCCCc1cn(CCc2c[nH]c3ccccc23)nn1,-20,93*,-13,-1,-2,-8,3%,-2%
O=C1/C(=C/c2ccncc2)SC(=S)N1Nc1ccccc1,1,1,11,-2,-4,-9,nt,nt
CN(c1ccc(C(=O)N2CCN(Cc3ccccc3)CC2)cc1)S(=O)(=O)c1ccc(Cl)cc1,-25,65*,-4,90*,?,-16,4%,?
O=C(c1ccco1)N1CCN(Cc2csc(-c3ccccc3Cl)n2)CC1,-25,41*,-2,14,0,-37,-3%,7%
O=C(O)/C=C/c1cc(Cl)ccc1OCc1ccc(Cl)cc1,nt,nt,6,nt,nt,nt,nt,nt
COc1cccc(S(=O)(=O)NCc2ccc(C(=O)N3CCN(c4ccccc4OC)CC3)cc2)c1,-24,nt,nt,nt,nt,nt,-1%,7%
c1ccc(N2CCN(Cc3ccsc3)CC2)nc1,-16,76*,?,84*,66*,101*,?,0.71µM*
SMILES,D2 PAM-1,D2 ag-1,LDHA inh,D2 antag,D2 ag-2,D2 PAM-2,D3 arrestin ag,D2 ag-3
COc1ccc(OC)c(CN2CCN(C(=O)c3ccco3)CC2)c1,-19,83*,-21,83*,?,2,-1%,19%
CCc1ccc(OCC(O)CN2CCN(c3ccccn3)CC2)cc1 (stereo not drawn),-36,80*,-2,-4,?,6,?,?
Nc1[nH]n2c(=O)c3c(nc2c1N=Nc1ccc(Cl)cc1)CCCC3,1,0,0,2,-2,-6,nt,nt
CCC(C(=O)c1ccc(OC)cc1)C(=O)c1ccc(OC)cc1,nt,nt,6,nt,nt,nt,nt,nt
Cc1ccc(CSc2nnc(CS(=O)Cc3ccc(Cl)cc3Cl)n2C)cc1 (stereo not drawn),5,0,0,-9,0,7,nt,nt
COc1ccccc1CNC(=O)CCc1ncc(-c2ccccc2F)o1,nt,nt,8,nt,nt,nt,nt,nt
N#Cc1ccc(C=Nc2ccc(OC(F)(F)C(F)F)c(N=Cc3ccc(C#N)cc3)c2)cc1,nt,nt,10,nt,nt,nt,nt,nt
CC(OC(=O)c1nn(C)c(=O)c2ccccc12)C(=O)c1c[nH]c2ccccc12 (stereo not drawn),nt,nt,-3,nt,nt,nt,nt,nt
O=C(CSc1c2c(nc3ccc(Cl)cc13)CCCC2)Nc1nc2ccccc2s1,nt,nt,-1,nt,nt,nt,nt,nt
O=C(CSC1=N/C(=C/c2ccc(Cl)c(Cl)c2)C(=O)N1c1ccccc1F)NC1CC1,8,1,0,52*,-5,15,20%,5%
CCN(CC(=O)Nc1ccc(OC)cc1)C(=O)Cc1ccc(OC)c(S(=O)(=O)N2CCOCC2)c1,-8,-1,2,15,-1,-7,-7%,-1%
COc1ccccc1NC(=O)COC(=O)c1ccc2c(=O)n3c(nc2c1)CCC3,nt,nt,-11,nt,-3,-13,nt,nt
C1CCC(NC2=NCCO2)CC1,nt,nt,-17,nt,-1,-9,nt,nt
CCC(=O)Oc1ccc(C(=O)Nc2ccc3c(c2)OCO3)cc1,2,-1,-1,17,6,-6,2%,1%
CCOc1ccccc1N1CCN(Cc2cccc(OC)c2OC)CC1,-32,26,?,87*,2,4,-22%,-3%
CCCC(CCC)C(=O)NC1CCN(Cc2ccccc2)CC1,-18,0,-4,18,0,-12,nt,nt
